± gives the standard deviation of the averaged measurements.
Each compound was assayed on HCC1569 (assay: cell number relative to DMSO (% of DMSO); higher = more cells (less growth inhibition / toxicity)). Settings: concentration: 10 µM; 24 h.
In short: (§1)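 Treatment: HCC1569 and TDF cells, 800 per well in 384-well plates with RPMI and 10% FBS, were given compounds at 10 µM for 24 h at 37 °C, in triplicate. Readout: after 3.7% formaldehyde fixation, cells were stained with a rabbit anti-H1.0 antibody, an AlexaFluor 647 secondary and DAPI. Reported values are H1.0 nuclear intensity or cell number as percent of the plate control, taken as the median of replicates, with positional smoothing for HCC1569.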
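Further: TDF denotes transformed human dermal fibroblasts of mesenchymal origin.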

Row | Compound | cell number
1 | Cc1ccc(OCC(O)C(C)NC(C)C)c2c1CCC2.Cl (centres undefined) [ICI 118,551 hydrochloride] | 101
2 | N#Cc1cnc2cnc(NCc3cccnc3)cc2c1Nc1ccc(F)c(Cl)c1 [Tpl2 Kinase Inhibitor] | 69.9
3 | CCCCCC(O)C=CC1C(O)CC(=O)C1CC=CCCCC(=O)O (centres undefined) [Prostaglandin E2] | 100 ± 2.4
4 | CCCCCC(O)C=CC1C(O)CC2CC(=CCCCC(=O)O)CC21 (centres undefined) [Carbacyclin] | 103

Each compound was assayed on TDF in the same assay as above. Settings: concentration: 10 µM; 24 h.
In short: as §1

Row | Compound | cell number
5 | CN(C)[C@@H]1CCc2[nH]c3ccc(NC(=O)c4ccc(F)cc4)cc3c2C1.Cl | 90.8
6 | Cc1cc(C(C)(C)C)c(O)c(C(C)(C)C)c1 | 105
7 | Cl.c1ccc(-n2c(C3=NCCN3)cc3ccccc32)cc1 | 92.4
8 | Cl.N=c1ccn2c(n1)OC1C(O)C(CO)OC12 (centres undefined) [Ancitabine hydrochloride] | 50.3
9 | CC(N)C1CCC(C(=O)Nc2ccncc2)CC1.Cl.Cl (centres undefined) | 106
10 | O=C(Nc1cccc(Cl)c1)Nc1ncc(CCNc2ncnc3ccsc23)s1 | 42.9
11 | NC(=O)c1ccc(N(C(N)=O)c2c(F)cccc2F)nc1-c1ccc(F)cc1F | 104
12 | CC(C)N=c1cc2n(-c3ccc(Cl)cc3)c3ccccc3nc-2cc1Nc1ccc(Cl)cc1 | 72.2
13 | CNc1nccc(-c2cccnc2Oc2cc(C(=O)Nc3cccc(C(F)(F)F)c3)ccc2C)n1 | 103
14 | Cl.Cl.OCCN1CCN(CCCN2c3ccccc3C=Cc3ccccc32)CC1 | 98.8

— the supplement of paper PMC7156485
